Data on 17 molecules can be found in PubChem BioAssay (EPA / NIEHS).

Assay [1] in a line: APR_HepG2_StressKinase_1hr: Apredica 1-hour HepG2 Assay for Stress Kinase (AID 2282906). The note with it: HepG2 stress kinase (phospho-c-Jun) imaging, actives raise or lower the signal. The method, boiled down: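 HepG2 cells dosed 0.39-200 uM (0.5% DMSO) for 1 h, then formaldehyde-fixed. Stress kinase read by phospho-c-Jun immunofluorescence using high-content imaging; bidirectional fit vs DMSO.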

Assay [2] is described as follows: APR_HepG2_NuclearSize_24hr: Apredica 24-hour HepG2 Assay for Nuclear Size (AID 2282907). The note with it: high-content imaging, actives raise or lower the signal. The method, boiled down:
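HepG2, 24 hr dosing, 10-pt 0.39–200 uM, duplicates, 0.5% DMSO final; 3.7% formaldehyde fix, 0.5% Triton X-100; Hoechst 33342 nuclear stain; ArrayScan HCS, Cell Cycle analysis → nuclear size; bidirectional fit vs DMSO.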

A short description of assay [3]: APR_HepG2_CellLoss_24hr: Apredica 24-hour HepG2 Assay for Cell Loss (AID 2282908).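 As to AC50: fit in both directions so a hit may be cell loss or gain.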 The note with it: high-content imaging. The method, boiled down: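 10-pt dose, 0.39–200 uM, n=2/plate; DMSO 0.5% v/v final as negative control. Fix 3.7% formaldehyde 30 min RT, permeabilize 0.5% Triton X-100, stain Hoechst 33342 2 ug/mL, image 20x. Nuclear count, bidirectional fit vs DMSO.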

The nature of assay [4]: APR_HepG2_MicrotubuleCSK_24hr: Apredica 24-hour HepG2 Assay for Microtubule CSK Stabilty (AID 2282909). The following applies: HepG2 microtubule cytoskeleton imaging, actives raise or lower the signal. Summed up: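 Human liver HepG2, 24 h dosing, 0.39–200 uM ×10 conc, dup, 0.5% DMSO. 3.7% formaldehyde fix, 0.5% Triton perm, anti-alpha-tubulin (1:200)/Cy5 secondary + Hoechst. HCS imaging, 6 fields/well; gain/loss fit vs DMSO.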

Assay [5] can be described thus: APR_HepG2_MitoticArrest_24hr: Apredica 24-hour HepG2 Assay for Mitotic Arrest (AID 2282910). The following applies: high-content imaging, actives raise or lower the signal. The method, boiled down:
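Compounds are dosed onto HepG2 cells across ten concentrations up to 200 uM for 24 hr. Cells are then fixed in 3.7% formaldehyde, permeabilised, and labelled for phospho-histone H3 and nuclei; images are scored by cell cycle analysis and fitted bidirectionally relative to DMSO.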

The nature of assay [6]: APR_HepG2_MitoMembPot_24hr: Apredica 24-hour HepG2 Assay for Mitochondrial Membrane Potential (AID 2282911). The note with it: imaging, actives raise or lower the signal. Summed up: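 Human hepatoma HepG2 cultures received ten compound concentrations up to 200 uM for 24 hr. Membrane-potential dye signal, captured by automated fluorescence microscopy, was scored for gain or loss against DMSO controls.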

Assay [7] is described as follows: APR_HepG2_MitoMass_24hr: Apredica 24-hour HepG2 Assay for Mitochondrial Mass (AID 2282912). The note with it: high-content imaging, actives raise or lower the signal. The method, boiled down: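 Mitochondrial mass is read as MitoTracker Red fluorescence intensity from automated imaging, with bidirectional curve fitting relative to DMSO. HepG2 cells received compound (0.39–200 uM, 0.5% DMSO final) for 24 hr and were dye-loaded (250 nM, 30 min) before formaldehyde fixation.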

The nature of assay [8]: APR_HepG2_p53Act_24hr: Apredica 24-hour HepG2 Assay for p53 Activation (AID 2282913).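 Also: p53 protein immunofluorescence averaged per cell in HepG2 with Hoechst nuclei.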 The note with it: high-content imaging, actives raise or lower the signal. Summed up: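 Automated fluorescence imaging quantifies p53 immunostaining in HepG2 cells after a 24 hr exposure (0.39–200 uM, duplicate, 0.5% DMSO). Nuclei are located by Hoechst 33342 staining.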
A short description of assay [9]: APR_HepG2_CellCycleArrest_72hr: Apredica 72-hour HepG2 Assay for Cell Cycle Arrest (AID 2282914). The following applies: high-content imaging, actives raise or lower the signal. The method, boiled down:
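Cell cycle arrest in HepG2 was scored from nuclear DNA content after 72 hr compound treatment (0.39–200 uM). Activity, either gain or loss, was fitted against the DMSO baseline.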

A short description of assay [10]: APR_HepG2_CellLoss_72hr: Apredica 72-hour HepG2 Assay for Cell Loss (AID 2282915). The following applies: high-content imaging. The method, boiled down: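 Cell number comes from Hoechst 33342-labelled nuclei, imaged at 20x after 3.7% formaldehyde fixation. Dosing was 0.39–200 uM, ten concentrations in duplicate, 0.5% DMSO final, for 72 h. Bidirectional fit relative to DMSO baseline.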

For orientation: AC50 means the midpoint of the concentration-response curve, whichever way the signal moves.

The source made the active and inactive calls. The calls were made as follows: active = hit-call score of the fitted dose curve at least 0.9, where 1 is the maximum; inactive = score below 0.9.

On to `CCC(=NOC/C=C/Cl)C1=C(O)CC(C2CCOCC2)CC1=O` (stereo not drawn), for which the result in [1], in assay [2], in assay [3], in [4], in assay [5] and in assay [6] was inactive. For the same molecule, the result in assay [7], in assay [8], in [9] and in [10] was inactive.
Turning to `N#CSCSC#N`, the molecule was classed as inactive in [1], in [2], in [4], in assay [5], in assay [6] and in assay [7]. In addition, the result in [8], in [9] and in assay [10] was inactive. Also, in [3], the AC50 is 13.6 µM (active).
Take `CCCCN(CC)c1c([N+](=O)[O-])cc(C(F)(F)F)cc1[N+](=O)[O-]`: the outcome in assay [1], in assay [2], in [3], in assay [4], in assay [5] and in assay [7] was inactive. Besides, the result in assay [8] was inactive. Besides, the AC50 in assay [6] is 71.9 µM (active); in assay [9], 108 µM (active); in assay [10], 84.6 µM (active).
In the case of `Cc1cc(C2CC2)nc(Nc2ccccc2)n1`, the molecule was classed as inactive in [1], in assay [2], in [5], in assay [6], in assay [7] and in [8]. Also, the result in assay [9] was inactive. Further, the figures for the AC50 in [3], in assay [4] and in assay [10] were 60.5 µM (active), 98.6 µM (active) and 75.7 µM (active), respectively.
With `CN(C)C(=O)Nc1cccc(C(F)(F)F)c1`, the molecule was classed as inactive in [1], in assay [2], in assay [3], in [4], in assay [5] and in assay [6]. Further, the outcome in assay [7], in [8], in assay [9] and in assay [10] was inactive.
On to `CON=C(C(=O)OC)c1ccccc1CON=C(C)c1cccc(C(F)(F)F)c1`, for which the molecule was classed as inactive in assay [1], in assay [2], in [3], in [4], in assay [5] and in assay [7]. Also, the result in [8] and in assay [9] was inactive. The values for the half-maximal activity concentration (AC50) in [6] and in [10] were 1.07 µM (active) and 3.36 µM (active), respectively.
For the molecule `C#CCC1=C(C)C(OC(=O)C2C(C=C(C)C)C2(C)C)CC1=O` (stereo not drawn), the molecule was classed as inactive in assay [1], in assay [2], in assay [4], in assay [5], in assay [6] and in assay [7]. Besides, the molecule was called inactive in [8] and in assay [10]. Also, the AC50 in assay [3] was 89.4 µM (active); in assay [9], 104 µM (active).
In the case of `CCCOc1nn(C(=O)NS(=O)(=O)c2ccccc2C(=O)OC)c(=O)n1C`, the molecule was called inactive in [1], in assay [2], in [3], in assay [4], in assay [5] and in assay [6]. Also, the molecule was classed as inactive in assay [7], in assay [8], in assay [9] and in assay [10].
For the molecule `S=C1NCCN1`, the call in [1], in assay [2], in assay [3], in [4], in assay [5] and in assay [6] was inactive. Further, the molecule was classed as inactive in [7], in [8], in [9] and in [10].
For the molecule `CC(Oc1cccc(Cl)c1)C(=O)O` (stereo not drawn), the result in assay [1], in assay [2], in assay [3], in assay [4], in [5] and in assay [6] was inactive. The molecule was called inactive in [7], in assay [8], in assay [9] and in [10].
Take `CCC(CC)Nc1c([N+](=O)[O-])cc(C)c(C)c1[N+](=O)[O-]`: the call in assay [1], in assay [2], in assay [3], in [4], in assay [5] and in assay [7] was inactive. The molecule was called inactive in [8] and in [9]. The figures for the AC50 in assay [6] and in assay [10] were 84.3 µM (active) and 108 µM (active), respectively.
Turning to `COP(=O)(OC)C(O)C(Cl)(Cl)Cl` (stereo not drawn), the result in assay [2], in assay [6], in [7] and in assay [8] was inactive. For the same molecule, the AC50 in assay [3] is 76.8 µM (active); in [4], 97.7 µM (active); in assay [5], 103 µM (active); in assay [9], 184 µM (active); in assay [10], 100 µM (active).
Consider `CC[C@H](C)[C@H]1O[C@]2(C=C[C@@H]1C)C[C@@H]1C[C@@H](C/C=C(\C)[C@@H](O[C@H]3C[C@H](OC)[C@@H](O[C@H]4C[C@H](OC)[C@@H](NC)[C@H](C)O4)[C@H](C)O3)[C@@H](C)/C=C/C=C3\CO[C@@H]4[C@H](O)C(C)=C[C@@H](C(=O)O1)[C@]34O)O2`, for which the AC50 in assay [1] is 17.6 µM (active); in assay [3], 2.55 µM (active); in assay [4] it was 12.6 µM (active); in assay [5], 12.7 µM (active); in assay [7], 8.64 µM (active). For the same molecule, the call in [2], in [6], in [8], in assay [9] and in assay [10] was inactive.
Regarding `CCOP(=S)(Oc1cnc(C(C)(C)C)nc1)OC(C)C` (stereo not drawn), the molecule was called inactive in [1], in [2], in assay [3], in assay [4], in assay [5] and in assay [6]. Moreover, the molecule was called inactive in [7] and in assay [8]. Further, the figures for the AC50 in [9] and in assay [10] were 113 µM (active) and 82.7 µM (active), respectively.
With `CCCCOC(=O)c1ccccc1C(=O)O`, the molecule was classed as inactive in assay [1], in assay [2], in [3], in [4], in assay [5] and in [6]. The molecule was classed as inactive in [7], in assay [8], in [9] and in [10].
As for `COP(=O)(OC)SCn1c(=O)oc2cc(Cl)cnc21`, the call in [1], in [2], in assay [5], in assay [6], in assay [7] and in assay [8] was inactive. Also, the AC50 in assay [3] is 32.9 µM (active); in assay [4], 30.2 µM (active); in assay [9], 47.4 µM (active); in [10] it was 37.8 µM (active).
In the case of `CN(C)[C@@H]1C(=O)C(C(N)=O)=C(O)[C@@]2(O)C(=O)C3=C(O)c4c(O)cccc4[C@@](C)(O)[C@H]3[C@H](O)[C@@H]12`, the molecule was called inactive in [1], in assay [2], in assay [3], in [4], in assay [5] and in assay [6]. Moreover, the call in assay [7], in assay [9] and in [10] was inactive.
